In the library only some 1.2% were active in any assay of this set; here they are far more common.
RGS4 inh = blocks human RGS4-accelerated GTP hydrolysis | Transcreener GDP fluorescence polarization, RGS4-accelerated GTP hydrolysis | Potency, µM (titrated, usually from 114 µM), for the others: at the top dose activity change, negative = inhibition, most hits filed as inhibitors | 0.039% of 390,000 active; also: potency is read from the fitted curve at half-maximal effect; nearly all actives have a fitted effect of over 75% in size
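MLSMR compounds (23 nl, pin-transferred) preincubated 10 min at room temperature with a 500nM (2x) first reagent, then RGS4 at 900nM (2x) plus Transcreener GDP mix added; fluorescence polarization (620/688 nm) read before and after 90 min at 30 °C.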
Pin1 inhibitor = inhibitors of human Pin1. Q13526. Pin1 FP peptide displacement, HiFluor488, 10 min. Potency, µM (doses to about 115 µM), for inactives: at the top dose activity, negative = inhibition, usual class: inhibitors. 0.009% of 390,000 active. AID 504891; active = well fitted inhibition curve with a large enough effect in the polarisation, with a control signal flat, not every such curve was filed as active; inconclusive = small, poorly fitted or top-dose-only effect, or effect the other way, or a change in a side signal; inactive = no such curve, though single readings can be large or run the other way; the % refers to the polarisation; also: potency is read from the fitted curve at half-maximal effect
KAT2A inh = inhibitors of human GCN5L2 histone acetyltransferase. Q92830. GCN5L2 HAT assay, ThioGlo1 CoA-SH fluorescence. Potency, µM (series often up to 58.9 µM), for inactives: at the top dose activity change, negative = inhibition, usual class: inhibitors. 0.21% of 390,000 active; also: potency is read from the fitted curve at half-maximal effect
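GCN5L2 (20 nM) in 50mM HEPES pH 7.5, 0.1mM EDTA, 0.01% Tween-20 preincubated 15 min with compounds at room temperature. Reaction started with H3(1-25) 75uM, acetyl-CoA 70uM, ThioGlo1 50uM; CoA-thiol fluorescence (Ex340/Em540) read at 0 and 20 min.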
KCNH2 3.1 block = inhibitors of human KCNH2 3.1 potassium channel isoform; U2OS KCNH2 3.1, thallium flux FluxOr; hits give low values; activity change, % (tested at about 1.8 µM); 0.95% of 340,000 active;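 active = maximum activity change below -70%; inconclusive = maximum activity change from -70% to -50%; inactive = maximum activity change above -50%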;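 also: thallium influx rate constant from kinetic fluorescence after stimulation buffer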
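Kinetic fluorescence (2 min after stimulation buffer) measures Tl+ influx through KCNH2 3.1 expressed by viral transduction in U2OS cells; the rate constant is normalized against DMSO controls serving as positive and negative references.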
PGK inhibitor = inhibitors of T. brucei phosphoglycerate kinase; Potency, µM (doses to about 57.5 µM), without a hit: at the highest dose activity change, negative = inhibition, usual class: inhibitors; PGK/GAPDH coupled, Kinase-Glo luminescence, 60 min; 0.043% of 380,000 active; also: potency is read from the fitted curve at half-maximal effect; nearly all actives have a fitted effect of over 60% in size
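Recombinant glycosomal PGK reaction used 1,3-bisphosphoglycerate generated in-well by GAPDH (100nM final) in 100mM TEA pH 7.6, 5mM MgCl2, 0.01% Tween-20. After 60 minutes at room temperature, ATP was read by Kinase-Glo Plus luminescence end-point.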
KCNH2 WT inh = KCNH2 (human, wildtype) channel inhibition | U2OS, BacMam KCNH2, thallium flux FluxOr; hits give low values | activity change, % at 1.84 µM | 0.37% of 340,000 active;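 active = maximum activity change below -70%; inconclusive = maximum activity change between -70% and -50%; inactive = maximum activity change above -50%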
Target sequence (Q12809 whole entry, looked up): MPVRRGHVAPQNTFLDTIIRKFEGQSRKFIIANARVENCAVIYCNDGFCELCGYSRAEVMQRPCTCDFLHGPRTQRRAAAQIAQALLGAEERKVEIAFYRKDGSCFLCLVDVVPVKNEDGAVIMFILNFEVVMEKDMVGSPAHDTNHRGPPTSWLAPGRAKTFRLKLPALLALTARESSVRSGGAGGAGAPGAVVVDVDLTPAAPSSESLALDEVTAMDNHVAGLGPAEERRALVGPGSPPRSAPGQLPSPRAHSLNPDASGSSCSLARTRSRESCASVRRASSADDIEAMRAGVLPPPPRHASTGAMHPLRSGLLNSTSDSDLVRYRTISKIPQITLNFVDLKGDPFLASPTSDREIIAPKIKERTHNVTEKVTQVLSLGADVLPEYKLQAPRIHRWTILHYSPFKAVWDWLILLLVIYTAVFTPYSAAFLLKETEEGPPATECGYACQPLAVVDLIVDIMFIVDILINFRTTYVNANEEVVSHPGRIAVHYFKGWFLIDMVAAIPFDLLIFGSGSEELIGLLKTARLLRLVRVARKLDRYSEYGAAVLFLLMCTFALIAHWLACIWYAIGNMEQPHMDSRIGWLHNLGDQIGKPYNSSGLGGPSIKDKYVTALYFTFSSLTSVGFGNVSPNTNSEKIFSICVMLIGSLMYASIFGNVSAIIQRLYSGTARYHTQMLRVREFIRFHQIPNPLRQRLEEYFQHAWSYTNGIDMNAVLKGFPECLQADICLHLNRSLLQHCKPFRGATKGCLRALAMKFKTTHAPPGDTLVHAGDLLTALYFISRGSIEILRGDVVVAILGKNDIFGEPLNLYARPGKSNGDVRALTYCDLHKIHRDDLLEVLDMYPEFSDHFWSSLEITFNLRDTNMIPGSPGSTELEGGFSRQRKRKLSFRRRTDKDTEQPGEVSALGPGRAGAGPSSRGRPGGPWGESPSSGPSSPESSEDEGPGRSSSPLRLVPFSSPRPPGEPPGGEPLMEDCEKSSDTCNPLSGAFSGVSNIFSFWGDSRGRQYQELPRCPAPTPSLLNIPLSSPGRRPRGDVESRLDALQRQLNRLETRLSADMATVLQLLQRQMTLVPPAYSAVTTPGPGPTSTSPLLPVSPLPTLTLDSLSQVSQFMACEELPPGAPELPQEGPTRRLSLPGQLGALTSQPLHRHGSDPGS
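U2OS cells transduced with wild-type KCNH2 virus are loaded with FluxOr dye for 45 min, and thallium flux is measured in kinetic reads before and after stimulation buffer. Rate constants are normalized to DMSO controls.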
An asterisk follows results filed as active; i = inactive; ? = inconclusive; · = no result shown; ! = not confirmed by another sample; [ ] = another dose, or the depositor's remark. Unless noted, calls follow the shape of the dose curve; as a rule, active = well fitted curve in the direction sought with a large enough effect; inconclusive = small, poorly fitted or top-dose-only effect, or another doubt; inactive = no such curve, though single readings can be large; an effect the other way counts as inactive or inconclusive. % is scaled to controls: 0 for no effect and ±100 for the full control effect.

SMILES	RGS4 inh	Pin1 inhibitor	KAT2A inh	KCNH2 3.1 block	PGK inhibitor	KCNH2 WT inh
OCC1(CCc2ccccc2)CCCN(CCCC(F)(F)F)C1 (configuration not stated)	15%	0%	-9%	-10	5%	42
CCOC(=O)C(=O)NCC(c1cccs1)S(=O)(=O)c1ccc(F)cc1 (configuration not stated)	-19%	0%	-2%	-138*	3%	-10
Cn1nnc2c(NCc3c(F)cccc3F)ncnc21	19%	0%	4%	·	9%	·
Cc1ccc(Nc2ncccc2C(=O)NCc2cccs2)c(C)c1	-10%	1%	-16%	·	-5%	-13
O=C(Nc1ccccc1N1CCN(C(=O)c2ccc(Cl)cc2)CC1)c1cc(Br)ccc1Cl	23%	3%	-3%	-101*	-2%	-121*
COc1ccc(CC(=O)c2ccc(OC3OC(CO)C(O)C(O)C3O)cc2O)cc1 (configuration not stated)	-14%	1%	-7%	17	-2%	-95*
O=C(Nc1cccc(-c2csc(Nc3ccccc3)n2)c1)c1ccccc1	-4%	3%	-25%	-79*	-10%	19
CC(C)CCC(CCNCc1ccccn1)c1ccc2c(c1)OCO2 (configuration not stated)	-15%	0%	1%	-95*	·	?
CCOc1ccc(CNC(=O)CN2N=C(c3ccccc3)CCC2=O)cc1OC	30%	-7%	-3%	·	14%	·
CC(=O)N1CCC2(CC1)CN(Cc1ccccc1)C2	·	·	-10%	·	·	·
O=C(CSc1nnc(-c2ccccn2)n1-c1ccc(Cl)cc1)Nc1ccc2c(c1)OCO2	-4%	8%	-5%	-73*	2%	10
CCOC(=O)c1c(NC(=O)COc2cccc(C(F)(F)F)c2)sc2c1CCCCC2	?	-14%	-6%	·	10%	·
O=C(CSc1nc(-c2ccccc2)c2ccccc2n1)Nc1ccc(F)cc1	-1%	6%	1%	·	i	·
CC(=O)/C=C(\C)Nc1ccc(-c2cnc(-c3ccccc3)o2)cc1	9%	-2%	28µM*	10	i	12
O=C(NNc1ccccc1[N+](=O)[O-])Nc1ccc(Cl)c(Cl)c1	12%	-8%	-1%	-4	-10%	-8
Cc1ccc2nc(-c3ccc(-c4cccc(Cl)c4)cc3)c(NCc3ccccc3)n2c1	11%	-1%	-18%	-78*	14%	-1
CCOn1c(=O)c(-c2ccc(C)cc2)[n+]([O-])c2ccccc21	-1%	-2%	-1%	-84*	-9%	1
Cc1ccc(S(=O)(=O)NNC(=O)C(=O)NNS(=O)(=O)c2ccc(C)cc2)cc1	1%	-8%	-6%	11	-8%	-6
O=C(Nc1ccc(Cl)cc1)[C@@H]1[C@@H]2C(=O)N(c3ccc(Cl)cc3)C(=O)[C@@H]2[C@H]2C=CC=NN21	-8%[11.4 µM]	4%	-9%	-114*	2%	8
CCc1ccc(-n2nnc(-c3nc(-c4cccs4)no3)c2N)cc1	6%	-3%	-6%	·	7%	·
Cc1ccnc(NC(=O)c2cccc(S(=O)(=O)N3CCN(c4ccc(F)cc4)CC3)c2)c1	10%	17%	-2%	-72*	0%	-26
COc1ccc(-c2oc3ccccc3c(=O)c2O)cc1OC	·	·	32µM*	·	·	·
CCOCCCN(C)C1CCN(C(=O)c2oc3ccccc3c2NC(=O)c2cccc([N+](=O)[O-])c2)CC1	7%[11.4 µM]	-4%	-2%	-107*	1%	-79*
CCCCCCCCCCCCCCOc1ccc(C(=O)O)o1	·	·	7.1µM*	·	·	·
Cc1ccc(C(=O)CSc2nc(-c3ccccc3)cc(=O)[nH]2)cc1	1%	30%	-23%	0	-4%	-91*
SMILES	RGS4 inh	Pin1 inhibitor	KAT2A inh	KCNH2 3.1 block	PGK inhibitor	KCNH2 WT inh
CCN(c1ccc(OC)cc1)S(=O)(=O)c1nnc(NC(=O)c2ccco2)s1	7%[11.4 µM]	?	-7%	-2	-3%	-5
CN1C[C@@H]2C(c3ccc(Cl)nc3)C3(c4ccc(C#N)cc4)CC2(C3)[C@H]1c1ccccc1 (some centres not stated)	-8%	11%	0%	-77*	-8%	8
CCCCN(C(=O)COC(=O)CSc1ccc([N+](=O)[O-])cc1)c1c(N)n(CCC)c(=O)[nH]c1=O	-16%	3%	-17%	-115*	-8%	-3
CCc1ccccc1NC(=O)CSc1ncccc1C(=O)O	19%	2%	1%	·	3%	·
Cc1ccc(-n2cc(CN3CCC(CO)(Cc4cccc(C(F)(F)F)c4)CC3)cn2)cc1	-13%	0%	1%	-99*	i	-84*
COc1cc(C)ccc1OCc1cc(C(=O)NC(c2ccccn2)C(F)(F)F)no1 (configuration not stated)	·	·	·	-87*	-3%	-2
COc1cccc(CN2CCN(Cc3cc4ccccc4o3)CC2CCO)c1 (configuration not stated)	-15%	-8%	0%	-12	-2%	9
NC(C(=O)O)c1nn[nH]n1 (configuration not stated)	-12%	-1%	·	·	·	·
COCCCNC(=O)c1cc2n(n1)CCCN(Cc1ccc(C)cc1)C2=O	-7%	-1%	-2%	·	-1%	·
O=[N+]([O-])c1ccc(S(=O)(=O)N2CCN(c3nc(-c4cccs4)nc4ccccc34)CC2)cc1	9%	-1%	·	·	·	·
c1cncc(CNc2ncnc3ccc(-c4ccoc4)cc23)c1	6%	10%	28µM*!	·	i	·
OCCC#Cc1ccc(CN2CCN(CCc3ccccc3)C(CCO)C2)cc1 (configuration not stated)	7%	-4%	-9%	4	i	9
Cc1cc(C)c(S(=O)(=O)NCc2ccc3c(c2)CCN3C(=O)c2ccccc2)c(C)c1	3%	17%	-7%	·	-9%	·
COc1cccc(NC(=O)NCCCN2CCN(c3ccc(F)cc3)CC2)c1	-25%	7%	17%	-82*	-6%	-38
COc1cc(OC)cc(C(=O)NCC(=O)Nc2ccc(-c3ccccc3)cc2)c1	-17%	8%	-12%	-82*	-7%	2
O=C(O)C1C2C=CC(C2)C1C(=O)NCCCN1CCCC1=O (configuration not stated)	31%	3%	-2%	12	1%	-128*
O=[N+]([O-])c1ccc2nc[nH]c2c1	15%	1%	·	-84*	6%	-17
O=C(COC(=O)c1cccc(S(=O)(=O)NCc2ccccc2)c1)c1ccccc1	?	14%	-9%	-84*	8%	7
CCOc1ccc2oc(=O)cc(CN3CCN(c4cc(C)ccc4C)CC3)c2c1	21%	1%	2%	·	7%	·
CCOC(=O)CC(=O)CSc1nc2c(cc1C#N)CCCCCC2	-34%	38%	-6%	-13	-8%	-116*
Cc1cc(NS(=O)(=O)c2ccc(NC(=O)COc3c(C)ccc(C)c3C)cc2)nc(C)n1	-26%	-1%	-10%	·	6%	·

Bioassay records deposited in PubChem by National Center for Advancing Translational Sciences (NCATS).
